Source: PubChem (Broad Institute)
This is a sample that favours compounds with a hit; in the whole collection about 3.2% have one here.
ERAP1 inh – human ERAP1 aminopeptidase inhibitors, primary screen, biochemical, single point, plate reader | AID 652197, 2013 | Endoplasmic reticulum aminopeptidase 1 (Homo sapiens), Q9NZ08 | hit rate 0.15% among 340,000 | inhibition, % at 10.7 µM | recombinant ERAP1, Leu-AMC fluorescence, 60 min;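 active means mean replicate inhibition of at least 30%, or all replicates individually reaching that 30% level; inactive means mean below 30% and not every replicate reaching it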
Target sequence (Q9NZ08 whole entry, looked up): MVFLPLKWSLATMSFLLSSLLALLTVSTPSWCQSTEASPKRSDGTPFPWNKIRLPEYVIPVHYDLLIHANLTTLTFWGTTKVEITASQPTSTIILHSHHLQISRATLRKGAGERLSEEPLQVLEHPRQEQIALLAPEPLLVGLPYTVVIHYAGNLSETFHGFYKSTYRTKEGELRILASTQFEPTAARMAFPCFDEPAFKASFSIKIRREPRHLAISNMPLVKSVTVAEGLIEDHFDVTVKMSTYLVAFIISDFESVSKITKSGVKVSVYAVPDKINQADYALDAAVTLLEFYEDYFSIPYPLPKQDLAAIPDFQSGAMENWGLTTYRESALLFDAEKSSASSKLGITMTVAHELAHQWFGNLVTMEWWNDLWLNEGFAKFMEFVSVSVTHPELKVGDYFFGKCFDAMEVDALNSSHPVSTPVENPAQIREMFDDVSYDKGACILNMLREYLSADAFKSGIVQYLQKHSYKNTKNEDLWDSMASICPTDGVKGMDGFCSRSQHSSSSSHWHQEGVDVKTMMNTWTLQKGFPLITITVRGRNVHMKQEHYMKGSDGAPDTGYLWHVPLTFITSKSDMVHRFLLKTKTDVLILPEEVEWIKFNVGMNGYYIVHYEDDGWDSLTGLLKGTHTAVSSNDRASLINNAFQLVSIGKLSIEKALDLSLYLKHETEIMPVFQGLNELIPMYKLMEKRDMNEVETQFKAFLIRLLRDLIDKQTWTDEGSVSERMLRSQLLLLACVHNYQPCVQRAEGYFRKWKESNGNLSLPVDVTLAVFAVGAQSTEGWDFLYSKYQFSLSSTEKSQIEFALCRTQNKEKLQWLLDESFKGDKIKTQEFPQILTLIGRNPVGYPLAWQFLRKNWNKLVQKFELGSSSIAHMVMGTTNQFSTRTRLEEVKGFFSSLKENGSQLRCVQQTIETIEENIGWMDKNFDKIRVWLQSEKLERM
CaV13 ICDI inh – Primary screen for inhibitors of IQ motif and Ca2+-dependent inactivation inhibitor domain binding in CACNA1D, Förster resonance energy transfer in living cells, … | hit rate 0.098% among 340,000 | HEK cells, CFP/YFP FRET ICDI-IQ, plate reader, 10 min; percent FRET-ratio fall versus neutral wells | inhibition, % at 12.3 µM;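 active means mean replicate inhibition of at least 30% and at least 1% of replicates passing that level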
DENV2 CPE rescue – inhibitors of DENV2 cytopathic effect, primary screen, cell-based, plate reader, single concentration. DENV2-infected cells, cytopathic effect rescue. CPE inhibition, % at 9.99 µM. hit rate 1.7% among 350,000; in the data active means CPE inhibition above about 20%, passing the limit was not always enough; tested in BHK-21 cells
Ecoli rRNA inh – reduced GFP signal of wild-type E. coli, primary screen, bacterial rRNA inhibitor project, GFP/RFP fluorescence, OD600, single point. E. coli WT GFP vs humanized-ribosome RFP mutants, 24 h; stronger effect = lower value; DMSO median 0, no signal -100. GFP signal change (wild-type ribosome), % (no concentration beside the values). hit rate 1.6% among 350,000;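 active means significant combined selectivity score with lowered wild-type GFP, culture density cut under 30%, mutant RFP and density less affected; inactive means any of these conditions unmet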
PGC1a acetyl inh – inhibitors of PGC1a acetylation signal, primary screen, cell-based, U2OS, AlphaScreen, inhibitor mode; AlphaScreen anti-acetyl-lysine; with virally co-expressed GCN5 acetyltransferase; inhibition, % at 15.6 µM; hit rate 0.17% among 350,000; AID 651687, 2012;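 active means every replicate shows inhibition of at least 40%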
GSIS activator – GLuc luminescence reporter in INS-1E cells, primary screen for activators of glucose-dependent secretion of insulin; INS-1E GLuc reporter insulin secretion, 2-3 h; activation, % at 16.6 µM; hit rate 0.61% among 370,000;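 active means lowest replicate activation of at least 40%, so every replicate reaches that level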
Of the large screens only hits and unclear results are named; the others gave an inactive call.

C[C@@H]1CN([C@H](C)CO)C(=O)c2cc(NC(=O)Nc3cccc4ccccc34)ccc2O[C@@H]1CN(C)C(=O)Nc1ccc2c(c1)OCO2	DENV2 CPE rescue 33 (no result: CaV13 ICDI inh)
CCC(=O)NC[C@@H]1[C@H](c2ccc(C3=CCCC3)cc2)[C@H](CO)N1C(=O)C1CC1	none (no result: ERAP1 inh, CaV13 ICDI inh)
C[C@@H]1CC[C@]2(O[C@H](CCO)C[C@H](O)[C@H]2O)O1	DENV2 CPE rescue 39
C[C@@H]1CCCCO[C@@H](CN(C)CC2CCCCC2)[C@@H](C)CN([C@@H](C)CO)C(=O)c2cc(NC(=O)CCC(F)(F)F)ccc2O1	DENV2 CPE rescue 29.9 (no result: ERAP1 inh, CaV13 ICDI inh)
COc1ccc(NC(=O)Nc2ccc3c(c2)C(=O)N([C@@H](C)CO)C[C@H](C)[C@@H](CN(C)C(=O)Nc2ccccc2)OCCCC[C@H](C)O3)cc1	none (no result: CaV13 ICDI inh)
CN1CCCC1c1cccnc1 (stereo not given)	DENV2 CPE rescue 117 (no result: CaV13 ICDI inh)
Cc1noc(C)c1S(=O)(=O)Nc1ccc2c(c1)C(=O)N([C@@H](C)CO)C[C@H](C)[C@@H](CN(C)Cc1ccccc1)OCCCC[C@@H](C)O2	none (no result: CaV13 ICDI inh)
CN(C)CCOc1ccc(-c2c(-c3ccccc3)sc3ccccc23)cc1	GSIS activator 446
CN1c2ccc(Br)cc2[C@@H]2[C@@H](CCN2C(=O)C2CCC2)[C@H]1CO	none (no result: CaV13 ICDI inh)
COc1ccc(S(=O)(=O)Nc2cccc3c2O[C@@H](CN(C)CC2CC2)[C@H](C)CN([C@H](C)CO)C3=O)cc1	none (no result: CaV13 ICDI inh)
Cc1ccc(-n2ncc3c(=O)n(CC(=O)Nc4cccc(Cl)c4)cnc32)cc1C	GSIS activator 257 (no result: ERAP1 inh, DENV2 CPE rescue, Ecoli rRNA inh)
COc1ccc(NC(=O)N2CC(=O)N3[C@H](CO)[C@H](c4ccc(-c5ccc(C)cc5)cc4)[C@@H]3C2)cc1	none (no result: CaV13 ICDI inh)
Cc1ccc(Cn2ccsc2=NC(=O)COC(=O)c2ccc(O)cc2O)cc1	Ecoli rRNA inh -25.5 (no result: PGC1a acetyl inh)
O=C(Nc1ccc(Cc2ccncc2)cc1)c1cccs1	DENV2 CPE rescue 31
CCOc1ccc(OCCCC(=O)N2CCN(S(=O)(=O)c3ccc(Cl)cc3)CC2)cc1	ERAP1 inh 32.1 (no result: PGC1a acetyl inh)
O=C(c1cccnc1)N1C[C@@H]2[C@H](c3ccccc31)[C@@H](CO)N2C(=O)C1CCCCC1	DENV2 CPE rescue 52 (no result: CaV13 ICDI inh)
Cn1cnc(CCNC(=O)C[C@H]2CC[C@@H]3[C@H](COC[C@H](O)CN3C(=O)Nc3ccc(Cl)cc3)O2)c1	Ecoli rRNA inh -21.4 (no result: CaV13 ICDI inh)
C[C@@H]1CN([C@@H](C)CO)C(=O)Cc2cc(NC(=O)Nc3cccc4ccccc34)ccc2O[C@H]1CN(C)C	DENV2 CPE rescue 21.3 (no result: CaV13 ICDI inh)
COc1ccc(-c2cc(C(=O)NCc3ccc(C(F)(F)F)cc3)[nH]n2)c(C)c1	Ecoli rRNA inh -20
COc1ccc(/C=C(/C#N)C(=O)NC2CCCCC2)cc1Br	none (no result: ERAP1 inh, DENV2 CPE rescue, Ecoli rRNA inh, GSIS activator)
Cc1ccccc1NC(=S)N(Cc1ccccc1)Cc1cccs1	none
COC(=O)C[C@H]1C[C@H]2c3cc(NC(=O)CC4CC4)ccc3O[C@H]2[C@H](CO)O1	none
Cc1cc(C)nc(N/N=C/c2ccccc2OCc2ccc(Br)cc2)n1	none
COc1ccccc1CNC(c1ccccc1)c1ccccc1	none
C[C@H]1CCCCO[C@H](CN(C)Cc2ccc3c(c2)OCO3)[C@@H](C)CN([C@@H](C)CO)C(=O)c2cc(NC(=O)CCC(F)(F)F)ccc2O1	none (no result: CaV13 ICDI inh)
CC(=O)c1ccc(NC(=O)c2ccc(C)c(S(=O)(=O)N3CCOCC3)c2)cc1	none (no result: PGC1a acetyl inh)
